65 molecules from PubChem BioAssay AID1946 (Johns Hopkins Ion Channel Center, 2009) can be followed below.

The campaign covered roughly 2,400 compounds. About 180 (7.5%) were called active. The sample as a whole holds a higher share of actives than the screen did. A number with no mark means an inactive call.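 How the source made its calls: active means readout below zero, meaning a drop past 3 SD under the dofetilide-free negative control mean; inactive means the rest.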

In the test the target is Potassium voltage-gated channel subfamily KQT member 2 (Rattus norvegicus) (UniProt O88943). The test is described as follows: rat KCNQ2 channel inhibition by compounds alone, confirmation, counter-screen for hERG block protector project, cell-based, CHO, FluxOR thallium flux (AID 1946). To be noted: CHO-KCNQ2 cells, FluxOR thallium flux fluorescence; at 10 µM; hits give low values; zero marks the 3-SD hit cutoff. For orientation: A counterscreen serves to expose hits that act by an unwanted route or on another target.
Chain of Potassium voltage-gated channel subfamily KQT member 2 (Rattus norvegicus) (O88943 whole entry, looked up): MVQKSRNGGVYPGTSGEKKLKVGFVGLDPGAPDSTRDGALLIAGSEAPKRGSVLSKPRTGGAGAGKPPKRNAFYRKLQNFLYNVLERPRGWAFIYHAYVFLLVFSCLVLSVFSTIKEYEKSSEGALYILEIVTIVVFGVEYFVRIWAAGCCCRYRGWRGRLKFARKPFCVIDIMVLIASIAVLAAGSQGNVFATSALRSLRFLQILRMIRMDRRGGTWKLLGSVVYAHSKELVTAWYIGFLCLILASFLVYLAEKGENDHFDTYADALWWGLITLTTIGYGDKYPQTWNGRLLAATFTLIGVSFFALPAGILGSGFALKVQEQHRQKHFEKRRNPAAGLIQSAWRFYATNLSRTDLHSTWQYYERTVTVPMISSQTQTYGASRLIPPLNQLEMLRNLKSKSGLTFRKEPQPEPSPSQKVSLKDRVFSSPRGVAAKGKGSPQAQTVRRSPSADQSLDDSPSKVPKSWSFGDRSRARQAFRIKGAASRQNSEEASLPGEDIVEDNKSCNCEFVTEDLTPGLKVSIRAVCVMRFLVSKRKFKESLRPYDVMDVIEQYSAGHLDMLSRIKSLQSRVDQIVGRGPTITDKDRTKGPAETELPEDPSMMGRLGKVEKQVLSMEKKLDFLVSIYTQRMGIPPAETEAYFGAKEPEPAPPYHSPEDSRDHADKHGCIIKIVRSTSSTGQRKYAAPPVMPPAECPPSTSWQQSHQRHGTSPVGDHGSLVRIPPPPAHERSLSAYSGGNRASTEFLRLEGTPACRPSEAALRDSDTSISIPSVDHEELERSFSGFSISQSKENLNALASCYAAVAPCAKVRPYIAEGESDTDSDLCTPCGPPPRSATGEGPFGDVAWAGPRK
With `COc1cccc([C@@H]2Oc3ccc(OC)cc3C(=O)[C@H]2OC(=O)NCc2ccc3c(c2)OCO3)c1`, the activity change vs negative control was 2.3%.

Regarding `CC(=O)c1c(NC(=O)c2ccccc2)[nH]c(-c2ccccc2)nc1=S`, the activity change vs negative control was 30.6%.

For the molecule `Cn1c(=O)c2sccc2n(Cc2cccc(Br)c2)c1=O`, the activity change vs negative control is 10.6%.

On to `CCOc1ccc(C(C)NC(=S)NC2CCCCC2)cc1` (stereo not given), for which the activity change vs negative control was 40.9%.

For `CCCCNC(=S)NNC(=O)c1ccc2c(c1)OCO2`, the activity change vs negative control is -2.9% (active).

In the case of `O=C(O)COc1ccc(NC(=O)c2ccc3c(c2)C(=O)N(C2CCCCC2)C3=O)cc1`, the activity change vs negative control is 21.1%.

As for `Cc1cccc(C(=O)NC(=S)NNC(=O)c2ccc(Cl)cc2)c1`, the activity change vs negative control is -7.1% (active).

With `CCSc1nc(=S)cc(C)[nH]1`, the activity change vs negative control is 78.1%.

`CC(NC(=O)NC1CCCCC1)c1ccc2c(c1)OCO2` (stereo not given): the activity change vs negative control is 72.4%.

`CCc1ccc(C(C)NC(=O)c2ccc(F)cc2)cc1` (stereo not given): the activity change vs negative control is 43.4%.

Regarding `COc1ccc(CCNC(=O)C(=O)Nc2ccc3c(c2)OCO3)cc1OC`, the activity change vs negative control is 8.8%.

As for `CN(C)S(=O)(=O)c1cccc(C(=O)Nc2cccnc2)c1`, the activity change vs negative control is 8%.

For `CSC(=S)N/N=C/c1ccccc1`, the activity change vs negative control is 71%.

Consider `CCOC(=O)C1=C(c2ccccc2)NC(=O)NC1c1ccc(O)c(Cl)c1` (stereo not given), for which the activity change vs negative control is 23.1%.

In the case of `CC(C)c1nc2sc3c(=S)nc[nH]c3c2c2c1CCC2`, the activity change vs negative control is 45.5%.

`Cc1ccc(C(=O)N2CCN(c3ccccc3)CC2)cc1S(=O)(=O)N1CCCC1`: the activity change vs negative control is 29.7%.

Turning to `O=C(Cn1nnc(-c2cccc(C(F)(F)F)c2)n1)N1CCCCCC1`, the activity change vs negative control is 44.7%.

Take `CCC(=O)N1CCN(c2nc(CC)nc3sc4c(c23)CCCC4)CC1`: the activity change vs negative control is -20.7% (active).

Consider `COc1ccc(C(=O)NC(=S)N(Cc2ccccc2)Cc2ccccc2)cc1`, for which the activity change vs negative control is 51.4%.

As to `COc1ccc(NC(=S)NC(=O)c2csnn2)cc1`, the activity change vs negative control was 81.7%.

Consider `O=C(Nc1cccn(Cc2c(Cl)cccc2Cl)c1=O)c1ccccc1Cl`, for which the activity change vs negative control was -1.1% (active).

With `O=C(NC(=S)N1CCc2ccccc21)c1ccc(Br)o1`, the activity change vs negative control is 41%.

Turning to `Cc1ccc(CNC(=O)C2=CCN(S(=O)(=O)c3ccc(C)cc3)CC2)cc1`, the activity change vs negative control was 6.4%.

Take `COc1cccc(C(=O)NNC(=O)C(=O)Nc2ccc(C)cc2)c1`: the activity change vs negative control was 99.7%.

Turning to `CC(OC(=O)c1cc2c(s1)CCCCC2)C(=O)NC(N)=O` (stereo not given), the activity change vs negative control was -1.8% (active).

For `COc1ccccc1CC(=O)Nc1ccc(OC)c(OC)c1`, the activity change vs negative control is 9.2%.

Consider `O=S(=O)(NC(=S)NC1CCCCC1)c1ccc(Cl)cc1`, for which the activity change vs negative control is 34.4%.

With `COc1ccccc1C1C(C(=O)c2ccc(C)o2)=C(O)C(=O)N1c1cc(C)on1` (stereo not given), the activity change vs negative control was 14.4%.

For the molecule `Cc1ccc(/C=C/C(=O)c2ccccc(=O)c2O)c(C)c1`, the activity change vs negative control was 63.1%.

With `Cc1ccc2oc3c(c(=O)c2c1)C(c1cccs1)N(CCCN(C)C)C3=O` (stereo not given), the activity change vs negative control was 21.6%.

Regarding `O=C(CS(=O)(=O)Cc1ccccc1)Nc1ccc(Cl)cn1`, the activity change vs negative control was 7.9%.

As to `CCOc1ccc2nc(/N=C/c3nc(-c4ccc(Br)cc4)oc3O)sc2c1`, the activity change vs negative control was 13.7%.

Consider `N#Cc1c(-c2ccc(Cl)cc2)cc(-c2cccs2)nc1SCC(=O)O`, for which the activity change vs negative control was -10.2% (active).

Regarding `Cc1ccc(C(=O)NNc2cc(N3CCCC3)nc(N3CCCC3)n2)cc1`, the activity change vs negative control is 39.7%.

As for `O=C(CCN1C(=O)/C(=C\C=C\c2ccccc2)SC1=S)Nc1cccc(C(=O)O)c1`, the activity change vs negative control was 0.8%.

In the case of `O=C(COc1ccccc1)NC(=S)N1CCc2ccccc21`, the activity change vs negative control was 25.7%.

As for `COc1cc(OC)cc(C(=O)OCC(=O)N(C)c2ccccc2)c1`, the activity change vs negative control is -0.3% (active).

In the case of `S=c1[nH]nc(-c2cccs2)n1/N=C/c1c(Cl)cccc1Cl`, the activity change vs negative control is 42.5%.

For the molecule `O=C(Nc1cccc2[nH]ncc12)c1ccc(F)cc1`, the activity change vs negative control is -2.9% (active).

Turning to `Cc1ccc(S(=O)(=O)Nc2ccc(O)c3ccccc23)c(C)c1`, the activity change vs negative control was -3.3% (active).

Regarding `CC1CN(C(=S)NC(=O)c2ccc(Cl)cc2)CC(C)O1` (stereo not given), the activity change vs negative control was 28.2%.

`CCOC(=O)Cc1nc2ccccc2o1`: the activity change vs negative control was 11.7%.

As for `COc1cccc(C=Nc2cc(C)cc(C)c2)c1O`, the activity change vs negative control was 39.5%.

On to `N#Cc1cc(-c2ccccc2)nnc1Oc1ccccc1`, for which the activity change vs negative control is -0.2% (active).

As to `O=c1[nH]c2ccccc2nc1C(F)(F)C(F)F`, the activity change vs negative control is 15.2%.

Regarding `O=C(NC(=S)N(CCCCO)C1CCCCC1)c1sc2ccccc2c1Cl`, the activity change vs negative control was 53.8%.

As to `Cc1cc2ccccn2c1C(=S)NC(=O)c1ccccc1`, the activity change vs negative control was 68.1%.

For `CC(=O)Nc1ccc(S(=O)(=O)N2CCC(NC(=O)c3ccccc3)CC2)cc1`, the activity change vs negative control was 9.4%.

`CCOC(=O)C(=CNc1cc(C)ccn1)C(=O)OCC`: the activity change vs negative control is 18.2%.

`O=c1c2ccc(Cl)cc2[nH]c(=S)n1CCC1=CCCCC1`: the activity change vs negative control is 32.4%.

For `CC(C)OC(=O)CSc1nnc(C2CCCCC2)n1N`, the activity change vs negative control is 6%.

In the case of `CCOC(=O)C1CCCN(C(=S)NC(=O)/C=C/c2ccc(F)cc2)C1` (stereo not given), the activity change vs negative control was 1.2%.

On to `O=C(COc1ccc2ccccc2c1)NNC(=O)C(=O)Nc1ccccc1`, for which the activity change vs negative control was 61.8%.

Turning to `Cc1ccc(Cc2c[nH]c(=S)s2)cc1`, the activity change vs negative control is 76.4%.

Regarding `Cc1ccc(C(=O)Nc2sc3c(c2C(=O)O)CCCCC3)o1`, the activity change vs negative control is -2.5% (active).

With `COCCCNC(=O)CCc1nnc(Cc2ccc(-c3ccccc3)cc2)o1`, the activity change vs negative control is 26.3%.

Take `CCCOc1ccc(C(=O)NNC(=S)NC(=O)c2ccccc2)cc1`: the activity change vs negative control was -1.3% (active).

For the molecule `c1ccc(CCCNc2ncnc3nc[nH]c23)cc1`, the activity change vs negative control was 61.8%.

With `COc1ccccc1C(=O)COC(=O)c1ccc(-n2cnnn2)cc1`, the activity change vs negative control was -0.2% (active).

As for `Cc1ccc(C(=O)Nc2nc(=O)n(C)s2)cc1`, the activity change vs negative control is 15.9%.

For `CC(C)(C)c1cc(C(=O)NNC(=O)c2ccc(Cl)cc2)no1`, the activity change vs negative control was 53.5%.

`CCc1ccc(NC(=O)C(=O)NNC(=O)c2ccc(OC)cc2)cc1`: the activity change vs negative control was 122%.

For the molecule `COc1cc(C2NC(=O)NC(C)=C2C(=O)OCC2CCCCC2)ccc1O` (stereo not given), the activity change vs negative control is 7.4%.

On to `CC(C)C(=O)Nc1ccc(NC(=O)CCc2ccccc2)cn1`, for which the activity change vs negative control was -1.8% (active).

In the case of `COc1ccc(C(=O)Nc2ccccc2C(=O)O)cc1Cl`, the activity change vs negative control is 19.2%.
